Test results: PubChem BioAssay AID1566 (Sanford-Burnham Center for Chemical Genomics, 2009)
Screen size: about 290,000 compounds; about 1,800 (0.62%) were called active. The full list was thinned out, with actives kept by preference. Values without a mark were called inactive. Cut-off read from the data, not from the text of the source: active = inhibition above about 50%; inactive = the rest.

Test: NOD2 signaling inhibitors, cell-based, luminescence, uHTS, HEK293 (AID 1566)
Conditions: HEK293 NOD2/NF-kB luciferase reporter, at 4 µM, active compounds read high

SMILES	inhibition
O=C(NN1CCOCC1)c1ccc(S(=O)(=O)N2CCCCC2)cc1	4.3%
CCC(CC)COC(=O)C1=C(C)NC(=O)NC1c1cc(OC)ccc1OC (stereo unspecified)	-2%
CC1CCCN(C(=O)c2nn(C)c3c2CSc2ccccc2-3)C1 (stereo unspecified)	8%
CCOc1ncccc1C(=O)N1CCN(C(c2ccccc2)c2ccccc2)CC1	43.5%
Cc1c(/C=N/NC(=O)c2ccc(O)cc2)c2ccccn2c1C(=O)c1ccc(F)cc1	7%
COc1ccc(OCCSc2nc(C)c(Cc3ccccc3)c(=O)[nH]2)cc1	25.5%
CC(C)Cc1nc(N2CCN(C(=O)c3ccco3)CC2)c(C#N)c2c1CCCC2	23.8%
COC(=O)c1ccccc1NS(=O)(=O)c1ccc(NC(C)=O)cc1	1.9%
Cc1ccc(NC(=O)N2CCCC2C(=O)Nc2ccc3c(c2)OCCO3)cc1 (stereo unspecified)	-15.1%
O=c1c(Cl)c(N2CCCCC2)cnn1-c1nc2ccccc2[nH]1	-7.2%
OCC[C@@H]1C[C@H](O)[C@@H](O)[C@]2(Cc3ccccc3CCO2)O1	-4.1%
COC(=O)c1cccc(Cn2c(Cl)c(/C=N/Nc3ccccc3C)sc2=O)c1	10.1%
Cc1ccc(S(=O)(=O)Nc2ccccc2C(N)=O)cc1	0.2%
O=C(CCn1cccc1)NCc1ccc(Cl)cc1	5.1%
Cc1sc2c(=O)n3c(nc2c1C(=O)NC1CCCCC1)CCCCC3	16.8%
CCCCCCCC(=O)N/N=C/c1ccc([N+](=O)[O-])o1	16.9%
CCN1CCN(c2ccc(NC(=O)COc3ccc([N+](=O)[O-])cc3)cc2)CC1	-32.4%
COc1cc(C(=O)NCc2ccncc2)cc(OC)c1OC	10.3%
COc1ccc(-c2oc3cccnc3c2-c2ccc(OC)nc2)cc1	-2.2%
CCn1c(C)nc2cc(-c3nc4n(n3)Cc3ccccc3-4)ccc21	93% (active)
CS(=O)(=O)c1cc([N+](=O)[O-])c(Sc2nc3ccccc3[nH]2)c([N+](=O)[O-])c1	4.3%
CCCc1cc(C(=O)Nc2ccc(C(=O)c3ccccc3)cc2)n(C)n1	54.7% (active)

SMILES	inhibition
CC(C)(C)NS(=O)(=O)CC12CCC(CC1=O)C2(C)C (stereo unspecified)	50.9% (active)
O=C(/C=C/c1cn(-c2ccccc2)nc1-c1cccnc1)c1ccco1	-74.6%
O=C(c1ccc(Cl)cc1)n1c(NCc2ccccc2)n[nH]c1=S	-38.1%
Cc1ccc(OCC(=O)c2cc(C)n(CC(F)(F)F)c2C)c([N+](=O)[O-])n1	23%
CCOc1ccc2[nH]c(=O)c(CN(CC3CCCN3CC)C(=O)NCc3ccccc3)cc2c1 (stereo unspecified)	13.6%
COc1ccc(S(=O)(=O)N(CC(=O)N2CCN(C)CC2)c2ccc(C)cc2)cc1Br	-9.5%
CCOC(=O)Cc1c(C)nc(-c2ccccc2)[nH]c1=O	-6.7%
CC(C)Cc1ccc(C(C)C(=O)Nc2ccccc2O)cc1 (stereo unspecified)	22.9%
CC1CCCC(NCC(O)COC(c2ccc(F)cc2)c2ccc(F)cc2)C1C (stereo unspecified)	0.7%
COc1ccc(-c2nsc3c(N4CCCC4)ncnc23)cc1	-61.9%
O=C(c1ccc(N2CCN(C(=O)c3ccc(F)cc3F)CC2)cc1)c1cccc(F)c1	10.3%
O=C(c1ccc(Sc2cccc(Cl)c2)c([N+](=O)[O-])c1)N1CCN(c2ccccn2)CC1	9.4%
COC(=O)c1nc2nc(-c3cccs3)cc(C(F)(F)F)n2n1	9.2%
Cc1nn(-c2nc3ccccc3[nH]2)c(N)c1-c1ccccc1	-163%
CCC(C)(C)NC(=O)C1CC(=O)N(CCc2ccc(F)cc2)C1 (stereo unspecified)	12.1%
CCCCCCCCCc1nc2sc3c(c2c(=O)n1NC(=O)c1ccccc1[N+](=O)[O-])CC(C)(C)OC3	12.2%
Cc1sc2ncnc(NC3CCN(Cc4ccccc4)CC3)c2c1C	36.9%
COCCCN=C1NN=C(c2cc(C)n(Cc3ccco3)c2C)CS1	-60.2%
O=C(Nc1cccc2ccccc12)C1CCN(C(=O)NCc2ccccc2)CC1	-12.5%
O=C(NCCc1ccc(Cl)cc1)C1CCCN1C(=O)Nc1ccccc1 (stereo unspecified)	13.4%
CCCCC1=CC2=CC(=O)C(C)(OC(=O)CC)C(=O)C2=CN1C1CCCC1 (stereo unspecified)	33.3%
CCCC(=O)NC(c1ccc(C(C)C)cc1)c1ccc2cccnc2c1O (stereo unspecified)	21.9%

SMILES	inhibition
CCOc1ccc(-c2nc(CSCC(=O)NCc3ccco3)c(C)o2)cc1	9.4%
O=C(Nc1ccccc1)c1c(F)cccc1F	-8%
COc1ccc(Cc2nc3ccc(C(=O)NCCn4cccn4)cc3o2)cc1	-0.5%
CC(=O)c1cc(CC=C(C)C)c(O)cc1O	30.8%
COc1cc(NC(=O)COc2ccc(Cl)cc2)ccc1-c1cc2ccccc2oc1=O	16.1%
O=C(Nc1ccc(O)c(C(=O)O)c1)Oc1ccccc1	8.6%
Cc1cc(C(=O)COC(=O)c2ccc(O)cc2)c(C)n1CC1CCCO1 (stereo unspecified)	-113%
O=C(c1ccccc1)N1CCN(CC(O)COc2cccc3ccccc23)CC1 (stereo unspecified)	-10%
COc1ccc(/C=C/c2c(-c3ccc(OC)cc3)oc3ccc(-c4ccc(OC)cc4)cc23)cc1	4.5%
CCN(CC)c1ccc(/C=N/NC(=O)C(O)(c2ccccc2)c2ccccc2)o1	3.6%
CCOC(=O)C1CCN(c2ncnc3c2cnn3-c2ccc(OC)cc2)CC1	23.8%
O=C(NCCSCc1ccc(Cl)cc1)c1cccs1	6.3%
O=C(Nc1ccc2ccccc2n1)Nc1ccccc1F	-1.1%
O=S(=O)(c1ccc(NCc2ccc(F)cc2)nc1)N1CCCC1	12.4%
CC(C)CNC(=O)CN(c1ccccc1)S(=O)(=O)c1ccccc1[N+](=O)[O-]	-10.6%
CC1(C)Cc2c(ccc3ccccc23)C2=C(C(=O)N3CCCC3)C(=O)C(=O)N21	52.7% (active)
CCN(CC)CCNC(=O)c1cc(S(=O)(=O)N2CCc3ccccc32)cn1C	27.1%
C=CCn1c(SCC(=O)Nc2ccc(-c3nc4ccc(C)cc4s3)cc2)nnc1-c1ccccc1	-69.8%
O=C1NCC(CN(c2ccccc2)c2ccccc2)O1 (stereo unspecified)	14.1%
CCCCN(CC)CCCNC(=O)Cn1nc(Cc2ccncc2)c2ccccc2c1=O	2.4%
Cc1cc(C(F)(F)F)nc(CCNCc2c(C(=O)N3CCCC3)nc3ccccn23)n1	12.8%
CC(C)Cc1cc(C(=O)N2CCCC(C(=O)c3cc(F)ccc3F)C2)n(C)n1 (stereo unspecified)	23.7%

SMILES	inhibition
O=C(O)c1ccccc1C(=O)c1ccc(Cl)cc1	1%
O=C(COc1ccc(Cl)cc1)NNC(=S)NCc1ccccc1	-20.7%
O=C(N/C(=C\c1cccnc1)C(=O)N1CCCCC1)c1cccc(Br)c1	0.3%
CC(C)(C)c1ccc(C(=O)OC/C(O)=C(\C#N)c2nc3ccccc3s2)cc1	30.1%
O=C(CSc1ccc(-c2ccc(Cl)cc2)nn1)N1CCCc2ccccc21	-10.9%
O=C1CCCN1CCC1CCN(C(=S)Nc2ccc(F)cc2)CC1	1.1%
CCc1oc2ccccc2c1C(=O)c1cc(Br)c(O)c(Br)c1	51.8% (active)
Nc1nc(-c2cccs2)c(CC(=O)O)s1	4.5%
CCN(CC)S(=O)(=O)c1cccc(C(=O)Nc2nnc(C)s2)c1	10.5%
COc1ccccc1/C=N/NC(=O)c1sc(C)nc1C	6.4%
CC1(C)Cc2c(sc(NC(=O)c3ccccc3)c2C(=O)O)CO1	-27.1%
Oc1ccc(-c2nccc(-c3cccs3)n2)cc1	-139%
Cc1ccc2[nH]c(=O)c3cc(C(=O)N(C)c4ccccc4C)sc3c2c1	13.1%
COc1ccc(C/C(C)=N/NC(=O)c2cccnc2)cc1	-5.6%
CC1CC(C)CN(C(=O)c2nn(C)c3c2CSc2ccccc2-3)C1 (stereo unspecified)	51.5% (active)
O=C(O)c1c2c(nc3ccccc13)/C(=C/c1ccc(O)cc1)CC2	72.4% (active)
Cc1cc(C(=O)CN2C(=O)C3CC=CCC3C2=O)c(C)n1-c1ccccc1 (stereo unspecified)	-109%
O=c1cc(CSc2nc3ccccc3c(=O)[nH]2)c2ccc(O)cc2o1	70.3% (active)
CCOC(=O)Cc1nnc2c(Nc3ccccc3F)nc3nonc3n12	55.4% (active)
C/C(=C\c1ccccc1)CN1CCN(Cc2ccc(C)o2)C(CCO)C1 (stereo unspecified)	-6.3%
